# From PubChem
# WRN inhibitor – qHTS for Inhibitors of WRN Helicase. Bifunctional 3'-5' exonuclease/ATP-dependent helicase WRN (Homo sapiens), Q14191. WRN helicase unwinding, fluorescent forked duplex, kinetic. Potency, µM (series often up to 114 µM), for inactives: at the top dose activity change, negative = inhibition, actives largely listed as inhibitors. actives 0.46% (n = 360,000). AID 651768, 2012; also: potency is read from the fitted curve at half-maximal effect; % is scaled to controls: 0 for no effect and ±100 for the full control effect; nearly all actives have a fitted effect of over 55% in size
#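 Kinetic red-fluorescence monitoring (525/598 nm) tracks WRN helicase activity after 100 nM fluorophore-quencher forked duplex and 2 mM ATP are added to 20 nM enzyme pretreated 15 min at room temperature with compound.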
# Pol eta inh-1 – qHTS for Inhibitors of Polymerase Eta. DNA polymerase eta (Homo sapiens), Q9Y253. recombinant Pol eta, fluorescent DNA replication assay. Potency, µM (series often up to 114 µM), inactives show at the top dose activity change, negative = inhibition, actives largely listed as inhibitors. actives 1.2% (n = 390,000). AID 588591, 2011; also: potency is read from the fitted curve at half-maximal effect; % is scaled to controls: 0 for no effect and ±100 for the full control effect
#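 Pol eta at 10 nM preincubated with compounds 15 min at room temperature; reaction started with fluorescent substrate (50 nM final) and read kinetically at 0 and 10 min.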
# Pol beta inh – qHTS Assay for Inhibitors of DNA Polymerase Beta; P06746; Pol beta primer extension/strand displacement, fluorescence kinetic; Potency, µM (doses to about 114 µM), inactives show at the highest dose activity change, negative = inhibition, usual class: inhibitors; actives 1.3% (n = 340,000); AID 485314, 2010; also: potency is read from the fitted curve at half-maximal effect; % is scaled to controls: 0 for no effect and ±100 for the full control effect
#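 Curves were derived by four-parameter Hill fits of normalized qHTS data. The kinetic fluorescent primer-extension read was taken at 0 and 10 min after 50 nM substrate, following a 15 min room-temperature preincubation of 10 nM enzyme with compounds.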
# POLI inh – qHTS for Inhibitors of Polymerase Iota | DNA polymerase iota (Homo sapiens), Q9UNA4 | Potency, µM (series often up to 115 µM), for inactives: at the highest dose activity, negative = inhibition, most hits filed as inhibitors | actives 1% (n = 390,000) | Pol iota fluorescent replication assay, 10 min | AID 588590, 2011; also: potency is read from the fitted curve at half-maximal effect
#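 Fluorescent replication assay read twice, at 0 min and 10 min after adding 50 nM (final) substrate. Enzyme (10 nM) and compounds were first incubated 15 min at room temperature; enzyme-free buffer wells were negative controls.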
# PI5P4Ka inh – qHTS for Inhibitors of phosphatidylinositol 5-phosphate 4-kinase (PI5P4K); AID 652105, 2013; Phosphatidylinositol 5-phosphate 4-kinase type-2 alpha (Homo sapiens), P48426; max response, %; actives 1.2% (n = 330,000); PI5P4Kalpha enzyme, ADP-Glo luminescence, 60 min; hits give low values; active = max response of -50% or lower; inconclusive = between -30% and -50%; inactive = -30% or higher; also: value at the top dose of about 77 µM; % is scaled to controls: 0 for no effect and ±100 for the full control effect
#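 Compounds were pin-transferred onto PI5P4Kalpha and substrate in HEPES pH 7.4 buffer with EGTA, CHAPS and 5% DMSO. ATP (5 microM final) started the reaction, which ran 60 minutes at room temperature before ADP-Glo detection.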
# Pol kappa inh-1 – qHTS for Inhibitors of Polymerase Kappa | DNA polymerase kappa (Homo sapiens), Q9UBT6 | purified Pol kappa, fluorescent DNA synthesis assay, 10 min | Potency, µM (highest dose often 107 µM), without a hit: at the top dose activity, negative = inhibition, hits mostly inhibitors | actives 0.53% (n = 400,000) | AID 588579, 2011; also: potency is read from the fitted curve at half-maximal effect; % is scaled to controls: 0 for no effect and ±100 for the full control effect
# Target sequence (Q9UBT6 whole entry, looked up): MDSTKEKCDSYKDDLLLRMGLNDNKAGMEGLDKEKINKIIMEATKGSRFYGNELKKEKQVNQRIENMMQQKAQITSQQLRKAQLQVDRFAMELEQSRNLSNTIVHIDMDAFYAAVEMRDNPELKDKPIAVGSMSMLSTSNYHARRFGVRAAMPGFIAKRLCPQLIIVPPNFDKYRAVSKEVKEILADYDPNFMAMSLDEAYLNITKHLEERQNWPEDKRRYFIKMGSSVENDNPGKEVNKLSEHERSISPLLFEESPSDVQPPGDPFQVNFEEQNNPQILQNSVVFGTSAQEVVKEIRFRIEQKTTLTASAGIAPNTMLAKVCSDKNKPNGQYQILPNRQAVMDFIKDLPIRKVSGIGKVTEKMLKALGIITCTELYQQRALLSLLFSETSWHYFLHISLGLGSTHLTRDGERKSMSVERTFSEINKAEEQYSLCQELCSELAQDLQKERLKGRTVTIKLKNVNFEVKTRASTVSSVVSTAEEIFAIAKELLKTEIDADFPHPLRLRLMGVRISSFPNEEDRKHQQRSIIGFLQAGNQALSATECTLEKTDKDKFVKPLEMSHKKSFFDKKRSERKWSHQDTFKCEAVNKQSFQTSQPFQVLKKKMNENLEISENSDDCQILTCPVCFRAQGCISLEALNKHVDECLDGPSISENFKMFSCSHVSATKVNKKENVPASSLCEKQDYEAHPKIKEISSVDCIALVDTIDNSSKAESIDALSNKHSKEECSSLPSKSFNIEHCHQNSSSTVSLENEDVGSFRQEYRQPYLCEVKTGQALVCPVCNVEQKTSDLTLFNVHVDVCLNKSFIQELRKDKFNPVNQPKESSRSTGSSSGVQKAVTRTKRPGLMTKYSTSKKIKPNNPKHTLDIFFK
#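 Fluorescent qHTS in 1536-well format: enzyme (10 nM) and compound sat 15 min at room temperature before 50 nM substrate (final) was added. Signal taken at 0 and 10 min; no-enzyme buffer wells were negative controls.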
# TbPGK inh – qHTS for inhibitors of Phosphogylcerate Kinase: Hit Validation Screen | shares compounds with Pol kappa inh-1 | actives 79% (n = 500) | Potency, µM (top dose mostly 57.5 µM), for the others: at the highest dose activity change, negative = inhibition, most hits filed as inhibitors | TbPGK coupled GAPDH assay, Kinase-Glo luminescence; also: potency is read from the fitted curve at half-maximal effect; % is scaled to controls: 0 for no effect and ±100 for the full control effect; nearly all actives have a fitted effect of over 65% in size
# POLI cherry-pick – qHTS for Inhibitors of Polymerase Iota: Confirmatory Assay for Cherry-picked Compounds; shares compounds with Pol kappa inh-1; Pol iota primer extension, TAMRA/BHQ fluorescence; Potency, µM, hits mostly inhibitors; actives 77% (n = 1,500); AID 720496, 2013; also: potency is read from the fitted curve at half-maximal effect
# Pol kappa inh-2 – qHTS for Inhibitors of Polymerase Kappa: Confirmatory Assay for Cherry-picked Compounds; purified Pol-kappa, fluorescent strand-displacement substrate; actives 76% (n = 920); Potency, µM, hits mostly inhibitors; shares compounds with Pol eta inh-1; also: potency is read from the fitted curve at half-maximal effect
# Pol eta inh-2 – qHTS for Inhibitors of Polymerase Eta: Confirmatory Assay for Cherry-picked Compounds; shares compounds with Pol eta inh-1; Pol eta primer extension, TAMRA/BHQ fluorescence, 10 min; Potency, µM, hits mostly inhibitors; actives 64% (n = 2,600); also: potency is read from the fitted curve at half-maximal effect
# * marks the source's active call; other numbers are inactive results; u = inconclusive; x = not tested or not shown; [ ] = dose if it differs, or a comment. Sampled rows, rich in hits. Any-hit rate of the full collection: about 2.8%. Unless noted, calls follow the shape of the dose curve; as a rule, active = well fitted curve in the direction sought with a large enough effect; inconclusive = small, poorly fitted or top-dose-only effect, or another doubt; inactive = no such curve, though single readings can be large; an effect the other way counts as inactive or inconclusive.
SMILES,WRN inhibitor,Pol eta inh-1,Pol beta inh,POLI inh,PI5P4Ka inh,Pol kappa inh-1,POLI cherry-pick,Pol kappa inh-2,Pol eta inh-2,others
COc1cc(OC)nc(NC(=S)NC(=O)c2ccccc2)n1,-8%,-11%,5%,0%,6,-14%,x,x,x,
CN(C)S(=O)(=O)c1cc(NC(=O)COC(=O)/C=C/c2ccco2)ccc1Cl,u,25µM*,u,u,-71*,32µM*,x,x,67*,TbPGK inh=-26%
CCOC(=O)[C@]12CCCC=C1N(Cc1ccccc1)C(=O)[C@H](CC(=O)N1CCOCC1)C2,4%,x,x,x,-3,x,x,x,x,
CC(C)C[C@H]1COc2cccc(N3CCN(Cc4ccccc4F)CC3)c2S(=O)(=O)N1,0%,x,x,x,-1,x,x,x,x,
CN1CCN(C(=O)C(=O)Nc2c3c(nn2-c2ccc(Cl)cc2)CSC3)CC1,x,-14%,7%,34%,x,0%[60.1 µM],x,x,x,
COc1ccccc1CCNC(=O)C1CCN(c2nnc(C)c3c(C)n(-c4ccc(C)cc4)nc23)CC1,-6%,-5%,-27%,15%,1,10%,x,x,x,
CCOc1cc(N2CCOCC2)c(OCC)cc1NC(=O)c1cc(-c2ccco2)nc2ccccc12,-35%,79µM*,u,u,x,4%[60.1 µM],u,x,x,
O=C(O)c1ccccc1/C=N/NC(=O)c1cc(-c2ccco2)nc2ccccc12,u,3.2µM*,8.9µM*,u,-94*,35µM*,17*,x,7.6*,
COc1ccc2[nH]c3c(=O)n(Cc4ccc(C(=O)NCC5CCCO5)cc4)c(=S)[nH]c3c2c1 (stereo unspecified),u,18µM*,89µM*,u,-4,-32%,u,x,76*,
Cc1ccc(-c2nc(-c3ccccn3)no2)cc1,-1%,-7%,10%,7%,u,-6%,x,x,x,TbPGK inh=15µM*
Cc1cc(C)c2c(c1)NC(C(=O)O)C1CC=CC21 (stereo unspecified),50µM*,11µM*,u,13µM*,-79*,25µM*,27*,6.7*,24*,
Cc1nc2ccccn2c1C(=O)N/N=C/c1ccc([N+](=O)[O-])o1,u,7.9µM*,32µM*,11µM*,-56*,50µM*,60*,x,34*,
Oc1ccc(/C=N/N=C(c2ccccc2)c2ccccc2)c(O)c1O,6.7µM*,3.2µM*,2.8µM*,u,u,u,11*,x,43*,
CC1=C(c2ccc(C)c(C)c2)S(=O)(=O)N=C1N1CCC(C(=O)NC(C)Cc2ccco2)CC1 (stereo unspecified),x,-10%,21%,u,x,9%,x,x,x,
